Test results published in PubChem BioAssay (NCATS).
Several values for one entry are separate records, joined by “and”; a condition that tells them apart may be missing. Equal entries are not always repeated. Inconclusive results are not listed. Activity calls are given as the source filed them. Calls follow the shape of the full dose curve.

Test: qHTS Assay for Lipid Storage Modulators (AID 1519); as to activity change, negative = inhibition: % is scaled to controls: 0 for no effect and ±100 for the full control effect
Conditions: Drosophila S3 cells, BODIPY lipid droplet/cell ratio, laser cytometry; at 25.7 µM (top of the series); cells loaded with oleic acid
Method in brief: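 Cells seeded at 5,000 per well were treated with compounds over a concentration series and loaded with oleic acid (400 uM, as added). Lipid droplet fluorescence (488 nm excitation, 500-530 nm channel) was read by laser-scanning cytometry and normalized to 20 uM Triacsin C.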
With `Nc1cc(-c2ccncc2)c[nH]c1=O` the activity change, negative = inhibition was 3.03% (inactive).
In the case of `O=C(O)Cc1ccc(-c2ccccc2)cc1`, the activity change, negative = inhibition is reported as 1.48% (inactive).
With `Cc1c(N)c(=O)n(-c2ccccc2)n1C` the activity change, negative = inhibition was -0.255% (inactive).
In the case of `Cc1c(Nc2ncccc2C(=O)O)cccc1C(F)(F)F`, the activity change, negative = inhibition is reported as -1.24% (inactive).
With `CCCSc1ccc2nc(NC(=O)OC)[nH]c2c1` the activity change, negative = inhibition was -1.88% (inactive).

Same assay, conditions: Drosophila S3 cells, BODIPY lipid droplet/cell ratio, laser cytometry; at 57.5 µM (top of the series); cells loaded with oleic acid
With `O=c1[nH]c2cc(Cl)c(Cl)cc2[nH]c1=O` the activity change, negative = inhibition was -0.911% (inactive).
In the case of `Oc1ccc(C2CNCc3sccc32)cc1O` (centres undefined), the activity change, negative = inhibition is reported as -2.2% (inactive).
With `O=C(OCc1ccccc1)c1ccccc1` the activity change, negative = inhibition was 9.34% (inactive).
With `O=S(=O)(c1cccc2c(I)cccc12)N1CCCNCC1` the activity change, negative = inhibition was 1.19% (inactive).
For `C=CC(N)CCC(=O)O` (centres undefined), the activity change, negative = inhibition was 4.04% (inactive).
In the case of `O=C(c1cc(O)c(O)c([N+](=O)[O-])c1)c1ccccc1F`, the activity change, negative = inhibition is reported as -2.67% (inactive).
For `NC(CCCP(=O)(O)O)C(=O)O` (centres undefined), the activity change, negative = inhibition was 0.0706% (inactive).
For `Fc1cccc(/C=N/N=C/c2cccc(F)c2)c1`, the activity change, negative = inhibition was 2.18% (inactive).
With `Cn1c(=O)c2[nH]c(-c3ccccc3)nc2n(C)c1=O` the activity change, negative = inhibition was 1.32% (inactive).
For `CN1C2CCC1CC(OC(=O)C(O)c1ccccc1)C2` (centres undefined), the activity change, negative = inhibition was 9.19% (inactive).
In the case of `O=c1[nH]c2ccccc2n1CCCN1CCN(C(c2ccccc2)c2ccccc2)CC1`, the activity change, negative = inhibition is reported as 0.533% (inactive).
With `Nc1ccc(C(=O)O)c(O)c1` the activity change, negative = inhibition was -7.1% (inactive).
With `CCCCCCCCCCCCCCCCCC(=O)NCC(COP(=O)([O-])OCC[N+](C)(C)C)OCC` (centres undefined) the activity change, negative = inhibition was -1.69% (inactive).
In the case of `COc1cc2nc(N3CCN(C(=O)OCc4ccccc4)C(C(=O)NC(C)(C)C)C3)nc(N)c2cc1OC` (centres undefined), the activity change, negative = inhibition is reported as 1.16% (inactive).
With `COc1cc(NC(C)CCCN)c2ncccc2c1` (centres undefined) the activity change, negative = inhibition was 7.1% (inactive).
For `N[C@H](CCCP(=O)(O)O)C(=O)O`, the activity change, negative = inhibition was 2.93% (inactive) and -1.99% (inactive).
In the case of `Cc1c(N)c(=O)n(-c2ccccc2)n1C`, the activity change, negative = inhibition is reported as 3.79% (inactive).
With `O=c1cc(-c2ccccc2)oc2c(O)c(O)ccc12` the activity change, negative = inhibition was -5.17% (inactive).
In the case of `CCCCCCOc1ccccc1C(N)=O`, the activity change, negative = inhibition is reported as 12.4% (inactive).
With `O=C(O)c1cc(=O)c2c(Cl)cc(Cl)cc2[nH]1` the activity change, negative = inhibition was 4.31% (inactive) and -0.435% (inactive).
For `NCCSSCCN`, the activity change, negative = inhibition was 3.98% (inactive).
With `CCCN(CC1CC1)c1nc(C)nc(Nc2c(Cl)cc(Cl)cc2Cl)c1Cl` the activity change, negative = inhibition was -0.101% (inactive).
For `OC[C@H]1O[C@@H](n2cnc3c(NC4CCCCC4)ncnc32)[C@H](O)[C@@H]1O`, the activity change, negative = inhibition was 0.866% (inactive).
For `CN1CCC[C@H]1c1cccnc1`, the activity change, negative = inhibition was 2.76% (inactive) and 1.23% (inactive).
For `N=C(N)N`, the activity change, negative = inhibition was 4.02% (inactive).
For `COc1cccc(OC)c1OCCNCC1COc2ccccc2O1` (centres undefined), the activity change, negative = inhibition was 3.94% (inactive) and -4.43% (inactive).
With `COc1cc(C(O)CO)ccc1OS(=O)(=O)O` (centres undefined) the activity change, negative = inhibition was 0.915% (inactive).
In the case of `CCCCCCCCCCCCCCCCCCNC(=O)OCC(COP(=O)([O-])OCC[n+]1ccsc1)OC` (centres undefined), the activity change, negative = inhibition is reported as 0.643% (inactive).
With `Oc1c(Br)cc(Br)c2cccnc12` the activity change, negative = inhibition was 1.03% (inactive).
With `CC(C(=O)O)c1ccc(C(=O)c2cccs2)cc1` (centres undefined) the activity change, negative = inhibition was 15.6% (inactive).
For `N[C@@H](CC(=O)O)C(=O)O`, the activity change, negative = inhibition was 4.62% (inactive) and -0.577% (inactive).
In the case of `CN1CCc2cc(O)c(O)cc2C(c2ccccc2)C1` (centres undefined), the activity change, negative = inhibition is reported as -0.441% (inactive).
With `CCCSc1ccc2nc(NC(=O)OC)[nH]c2c1` the activity change, negative = inhibition was 9.19% (inactive).

Same assay, conditions: Drosophila S3 cells, BODIPY lipid droplet/cell ratio, laser cytometry; measured here: cell count channel max response; cells loaded with oleic acid
`O=c1[nH]c2cc(Cl)c(Cl)cc2[nH]c1=O` gave a max response of -49.2%.
In the case of `Oc1ccc(C2CNCc3sccc32)cc1O` (centres undefined), the max response is reported as 25.9%.
In the case of `O=C(OCc1ccccc1)c1ccccc1`, the max response is reported as -2.84%.
For `Nc1cc(-c2ccncc2)c[nH]c1=O`, the max response was 5.25%.
With `O=S(=O)(c1cccc2c(I)cccc12)N1CCCNCC1` the max response was -8.25%.
With `C=CC(N)CCC(=O)O` (centres undefined) the max response was 13.5%.
With `O=C(c1cc(O)c(O)c([N+](=O)[O-])c1)c1ccccc1F` the max response was -12%.
`NC(CCCP(=O)(O)O)C(=O)O` (centres undefined) showed a max response of -11.8%.
In the case of `O=C(O)Cc1ccc(-c2ccccc2)cc1`, the max response is reported as -7.71%.
Work on `Fc1cccc(/C=N/N=C/c2cccc(F)c2)c1` yielded a max response of -17.3%.
In the case of `Cn1c(=O)c2[nH]c(-c3ccccc3)nc2n(C)c1=O`, the max response is reported as 63.6%.
Compound `CN1C2CCC1CC(OC(=O)C(O)c1ccccc1)C2` (centres undefined) has a max response of 16.5%.
For `O=c1[nH]c2ccccc2n1CCCN1CCN(C(c2ccccc2)c2ccccc2)CC1`, the max response was 44.5%.
Compound `Nc1ccc(C(=O)O)c(O)c1` has a max response of 19.5%.
Compound `CCCCCCCCCCCCCCCCCC(=O)NCC(COP(=O)([O-])OCC[N+](C)(C)C)OCC` (centres undefined) has a max response of 15.1%.
Work on `COc1cc2nc(N3CCN(C(=O)OCc4ccccc4)C(C(=O)NC(C)(C)C)C3)nc(N)c2cc1OC` (centres undefined) yielded a max response of 38.8%.
`COc1cc(NC(C)CCCN)c2ncccc2c1` (centres undefined) showed a max response of 14.8%.
For `N[C@H](CCCP(=O)(O)O)C(=O)O`, the max response was -9.86% and -13.3%.
In the case of `Cc1c(N)c(=O)n(-c2ccccc2)n1C`, the max response is reported as 3.27% and 4.31%.
Compound `O=c1cc(-c2ccccc2)oc2c(O)c(O)ccc12` has a max response of -10.5%.
With `CCCCCCOc1ccccc1C(N)=O` the max response was 7.6%.
For `Cc1c(Nc2ncccc2C(=O)O)cccc1C(F)(F)F`, the max response was -9.98%.
With `O=C(O)c1cc(=O)c2c(Cl)cc(Cl)cc2[nH]1` the max response was 15.8% and 12.6%.
`NCCSSCCN` showed a max response of 9.22%.
For `CCCN(CC1CC1)c1nc(C)nc(Nc2c(Cl)cc(Cl)cc2Cl)c1Cl`, the max response was -15.8%.
`OC[C@H]1O[C@@H](n2cnc3c(NC4CCCCC4)ncnc32)[C@H](O)[C@@H]1O` showed a max response of -23.3%.
In the case of `CN1CCC[C@H]1c1cccnc1`, the max response is reported as 8.37% and -8.82%.
With `N=C(N)N` the max response was 15.8%.
For `COc1cccc(OC)c1OCCNCC1COc2ccccc2O1` (centres undefined), the max response was 10.2% and -61.3%.
Compound `COc1cc(C(O)CO)ccc1OS(=O)(=O)O` (centres undefined) has a max response of -36.7%.
For `CCCCCCCCCCCCCCCCCCNC(=O)OCC(COP(=O)([O-])OCC[n+]1ccsc1)OC` (centres undefined), the max response was -16.2%.
`Oc1c(Br)cc(Br)c2cccnc12` showed a max response of 0.383%.
Work on `CC(C(=O)O)c1ccc(C(=O)c2cccs2)cc1` (centres undefined) yielded a max response of 8.76%.
With `N[C@@H](CC(=O)O)C(=O)O` the max response was -7.93% and 52.8%.
With `CN1CCc2cc(O)c(O)cc2C(c2ccccc2)C1` (centres undefined) the max response was 31.9%.
With `CCCSc1ccc2nc(NC(=O)OC)[nH]c2c1` the max response was -8.08% and -12.8%.
